Reference: PubChem BioAssay AID1851 (National Center for Advancing Translational Sciences (NCATS), 2009)
In all, about 16,000 compounds went through this assay and about 4,000 (25%) were called active. Not shown: some 26% with an inconclusive outcome. The call rests on the fitted dose curve; in most records, active means well fitted curve in the direction sought with a large enough effect; inconclusive means small, poorly fitted or top-dose-only effect, or effect the other way; inactive means no such curve, though single readings can be large or run the other way. Not all results are given here.

These molecules were tested against Cytochrome P450 2C9 (Homo sapiens) (UniProt P11712) (assay: Cytochrome panel assay with activity outcomes). Conditions: recombinant CYP, pro-luciferin dealkylation, luminescence, p450-cyp2c9; series mostly up to 57.1 µM; activity, negative = inhibition: at the top concentration.
On the % scale 0 is the no-effect control and ±100 the full control effect.

Chain of Cytochrome P450 2C9 (Homo sapiens) (P11712 whole entry, looked up): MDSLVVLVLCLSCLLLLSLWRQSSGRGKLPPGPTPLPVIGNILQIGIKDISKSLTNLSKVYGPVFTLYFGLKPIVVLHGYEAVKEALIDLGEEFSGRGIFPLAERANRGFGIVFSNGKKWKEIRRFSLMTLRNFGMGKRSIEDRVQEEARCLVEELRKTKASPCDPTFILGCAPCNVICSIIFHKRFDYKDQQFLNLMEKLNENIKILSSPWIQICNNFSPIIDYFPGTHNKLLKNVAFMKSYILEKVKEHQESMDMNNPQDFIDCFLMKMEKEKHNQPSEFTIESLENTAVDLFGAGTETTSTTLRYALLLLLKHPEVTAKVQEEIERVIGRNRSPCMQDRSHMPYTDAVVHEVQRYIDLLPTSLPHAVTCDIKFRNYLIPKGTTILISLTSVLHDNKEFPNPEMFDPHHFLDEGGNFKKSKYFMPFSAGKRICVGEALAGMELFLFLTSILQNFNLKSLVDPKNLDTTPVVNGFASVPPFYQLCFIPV

activity, negative = inhibition, inactive:
CN(Cc1ccco1)c1ncnc2ccc(-c3ccccc3C#N)cc12 -18.9% [at 2.29 µM], O=C(CSc1nc2ccccc2c(=O)n1Cc1ccccc1)NCc1ccco1 -22.6%, Cc1nc(Oc2ccc(Cl)cc2)c2oc3ccccc3c2n1 -25.9%, CS(=O)(=O)c1nc2ccccc2n1Cc1ccccc1 -24.8%, O=C(N/N=C/c1ccccn1)c1ccc(Br)o1 -46.8%, O=C(c1csnn1)N1CCC2(CC1)CN(Cc1cc(C(F)(F)F)cc(C(F)(F)F)c1)C2 17.2%, S=c1nc[nH]c2c1ncn2Cc1ccco1 1.4% [at 11.4 µM], Nc1ccc(N=Nc2c(S(=O)(=O)O)cc3ccccc3c2S(=O)(=O)O)cc1 8.14% [at 11.4 µM], COc1cc(C(=O)NC(=S)Nc2ccc3oc(=O)ccc3c2)cc(OC)c1OC -9.84%, CC[C@@]1([N+](=O)[O-])C[C@H]2C=C[C@@H]1C2 -0.495% [at 11.4 µM], Clc1ccccc1-c1nc(NC2CCNCC2)c2ccccc2n1 2.89% [at 2.29 µM], Cn1ncc2c(Cl)ncnc21 0.147% [at 11.4 µM], FC(F)(F)c1ccccc1-c1cncnc1NCCN1CCOCC1 -5.4% [at 2.29 µM], CC1CN(C(=O)c2cc3c(s2)CCC3)CC(C)O1 (configuration not stated) 18.7%, C#CCCCO/N=C1/C[C@@H](O)[C@@H](O)[C@@H]2[C@@H]3C(=O)N(C[C@@H]4CCCO4)C(=O)[C@H]3CC[C@@H]12 16.1% [at 11.4 µM], CC(=O)OC[C@@H]1O[C@H](CCON=C(C)C)C=C[C@@H]1OC(C)=O 3.94% [at 11.4 µM], Cc1c(C)n(C(=O)CN2CCC(C)CC2)c2ccccc12 28.1%, N#CCCn1c(=O)c(CCc2ccccc2)nc2cnc(Nc3ccccc3)nc21 18.1%, N#Cc1cccc(NC(=O)N2CC3(CCN(C(=O)c4ccco4)CC3)C2)c1 -15.6%, C#CCCCC(=O)Nc1ccccc1 2.83%, CCS(=O)(=O)N1CCC(C(=O)NCCCOC)CC1 -32.5%, COc1ccccc1-c1ccc2ncnc(N3CCN(C)CC3)c2c1 1.65% [at 2.29 µM], c1nc(NC2CC2)c2cc(-c3ccoc3)ccc2n1 -5.58% [at 2.29 µM], O=C(NCCN1CCN(Cc2ccccc2)CC1)C1c2ccccc2C(=O)N2CCc3ccccc3C12 (configuration not stated) -13.4%, C/C(=N\Nc1nnc(C)c(=O)[nH]1)C(=O)O 23.7%, O=C(Nc1cccc(Cl)c1)Nn1cnnc1 8% [at 11.4 µM], COCCNc1ncnc2ccc(-c3cccc(NS(C)(=O)=O)c3)cc12 16.7% [at 2.29 µM]

AC50, active:
Cc1ccc(C2=NN(S(C)(=O)=O)C(c3cccs3)C2)cc1 (configuration not stated) 11.2 µM, CC(C)COc1ccc(C(=O)Nc2scc(-c3ccc(Cl)cc3Cl)c2C(N)=O)cc1 1.78 µM, COCCNC(=O)c1onc(CSc2ccc(Cl)cc2)c1C(=O)O 5.01 µM, Cc1ccc([N+](=O)[O-])cc1NC(=S)NC(=O)CC(C)(C)C 2.24 µM, O=C(N/N=C\c1ccc(-c2ccccc2[N+](=O)[O-])o1)C1COc2cc3ccccc3cc2O1 (configuration not stated) 1 µM, O=C(N/N=C/c1c[nH]c2ccccc12)c1ccn(Cc2ccc(Cl)cc2Cl)n1 1.26 µM, COCCNC(=O)CSc1nc2cc(OC)c(OC)cc2c(=O)n1Cc1ccco1 2.24 µM, N#Cc1sc2nc(-c3cccs3)cc(-c3ccc(Cl)cc3)c2c1N 4.47 µM, COc1ccc(S(=O)(=O)Nc2ccc(F)cc2)c(C)c1C 8.91 µM, O=C(NCc1ccccc1Cl)c1ccc2c(=O)n(CCCN3CCCC3=O)c(=S)[nH]c2c1 8.91 µM, O=C(NC12CC3CC(CC(C3)C1)C2)c1ccc(COc2ccc(Cl)cc2[N+](=O)[O-])o1 7.94 µM, Clc1ccccc1-c1nc(-c2ccccc2)n[nH]1 28.2 µM, Cc1cc(-c2c(C)[nH]n(-c3ccccc3)c2=O)n(-c2ccccc2)n1 1.58 µM, Cc1cccc(NC(=S)N(CCc2nc3cc(C)c(C)cc3[nH]2)Cc2cccnc2)c1 7.94 µM, Cn1nc(-c2ccc(N3CCOCC3)c(NS(=O)(=O)c3ccc(Cl)cc3)c2)c2ccccc2c1=O 1 µM, COc1ccc(CCNC(=O)COc2ccc(S(=O)(=O)NC3CCCCC3)cc2Cl)cc1 2.51 µM, Cc1ccccc1-c1cc(C(=O)n2cccn2)c2cc(Cl)ccc2n1 5.01 µM, C=CCNC(=O)c1csc(-c2ccccc2)n1 15.8 µM, Cc1nc2c(O)cccc2c(=O)[nH]1 3.98 µM

AC50, inactive:
O=c1cnc2cnc(N3CCNCC3)nc2n1Cc1cccs1
